Rows were chosen to be rich in hits. Some 3.4% of all compounds tested hit in one or more screens of this group.
LGR2 inh – inhibitors of bursicon-induced Drosophila LGR2 receptor cAMP signaling; HEK293 LGR2, CRE-luciferase, bursicon-stimulated, 4 h; inhibition, % at 9.99 µM; 380,000 compounds, 0.35% hits; AID 720647;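 active = drop in luminescence signal, shown as inhibition above about 50% in the replicate tests, limit read from the data, passing the limit was not always enough; inconclusive = probably only some replicates passing the limit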;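 also: agonist challenge used bursicon conditioned medium at about half maximal strength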
PGC1a acetyl inh – lowers PGC1a acetylation signal in U2OS cells | AlphaScreen anti-acetyl-lysine; with virally co-expressed GCN5 acetyltransferase | inhibition, % at 15.6 µM | 350,000 compounds, 0.17% hits | AID 651687;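 active = every replicate shows inhibition of at least 40%; inconclusive = mean inhibition at least 40% but some replicate below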
SIRT5 block – sirtuin-5 (human) deacylase inhibition | Q9NXA8 | Purified SirT5, succinyl-peptide AMC, trypsin-coupled fluorescence | inhibition, % at 15 µM | 330,000 compounds, 1.1% hits; in the data active = inhibition above about 15%; inconclusive = no clear call, values can overlap the other calls
Target sequence (Q9NXA8 whole entry, looked up): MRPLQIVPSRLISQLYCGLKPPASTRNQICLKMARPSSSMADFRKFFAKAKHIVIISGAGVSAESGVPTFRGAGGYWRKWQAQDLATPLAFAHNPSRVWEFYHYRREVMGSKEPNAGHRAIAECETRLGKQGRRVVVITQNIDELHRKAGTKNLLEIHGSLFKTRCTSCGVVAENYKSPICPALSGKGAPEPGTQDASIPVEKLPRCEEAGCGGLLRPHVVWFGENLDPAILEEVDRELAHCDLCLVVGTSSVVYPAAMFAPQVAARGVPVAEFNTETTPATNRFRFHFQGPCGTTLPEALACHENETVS
Ecoli rRNA inh – inhibitors of bacterial rRNA selective over humanized ribosomes | E. coli WT GFP vs humanized-ribosome RFP mutants, fluorescence, 24 h; stronger effect = lower value; DMSO median 0, no signal -100 | GFP signal change (wild-type ribosome), % (concentration not given with the values) | 350,000 compounds, 1.6% hits | AID 720706;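 active = significant combined selectivity score with lowered wild-type GFP, culture density cut under 30%, mutant RFP and density less affected; inactive = any of these conditions unmet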
PAX8 inh HTS – inhibitors of PAX8 transcriptional activity in RMG-I cells | RMG-I TPO-luciferase reporter, SteadyGlo, 24 h | inhibition, % at 12.6 µM | 360,000 compounds, 1.2% hits;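 active = mean replicate inhibition at least 60% with every replicate also reaching 60%; inconclusive = only one of the two criteria is met; inactive = mean below 60% and not all replicates reaching 60%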;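 also: luciferase light reporting Pax8 driven TPO promoter activity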
EWS-Fli block – blocks EWS/Fli oncoprotein-driven transcription. 350,000 compounds, 0.67% hits. AID 651661. inhibition, % at 12.6 µM. A673 NR0B1-luciferase reporter, viability-normalised;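 active = mean inhibition of at least 50% after viability correction, with every replicate also passing that limit; inconclusive = mean reaches 50% but only one of two replicates passes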;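 also: firefly luciferase signal divided by Alamar Blue viability fluorescence both relative to DMSO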
Each line names hits and unclear results; the compound was inactive in the other large screens.

O=C(C(=O)N1CCC(CNS(=O)(=O)c2ccccc2)CC1)c1cc2ccccc2o1	Ecoli rRNA inh -13 (no result: PGC1a acetyl inh, SIRT5 block)
CC(C)(C)c1ccc(OCCC(=O)OCC(=O)NCc2ccccc2)cc1	Ecoli rRNA inh -34.0 (no result: PGC1a acetyl inh)
Cc1cc(/C=N/NC(=O)c2cccc(N(C)C)c2)c(C)n1-c1cc(C(=O)O)cc(C(=O)O)c1	SIRT5 block 20.4
COc1ccc(CN(C)C[C@@H]2Oc3ccc(NS(=O)(=O)c4c(C)noc4C)cc3CC(=O)N([C@@H](C)CO)C[C@@H]2C)cc1	SIRT5 block 23.9 (no result: PAX8 inh HTS)
O=C(/C=C/c1ccco1)N(Cc1ccc(Cl)cc1)C1CCS(=O)(=O)C1 (stereo not drawn)	SIRT5 block 57 (no result: PGC1a acetyl inh)
CO[C@@H]1CN(C)C(=O)c2cc(NS(=O)(=O)c3cccc(F)c3)ccc2OC[C@@H](C)N(Cc2cc(F)ccc2F)C[C@H]1C	none (no result: PAX8 inh HTS)
O=C(C1CCC1)N1CC(=O)N2[C@H](CO)[C@@H](c3ccc(C#Cc4cccc(F)c4)cc3)[C@@H]2C1	none
COc1ccccc1NC(=O)N1CCCCN2[C@H](CO)[C@H](c3ccc(-c4cccc(F)c4)cc3)[C@@H]2C1	SIRT5 block 15.7
COc1ccc(/C=N\NC(=O)c2ccc(-c3ccccc3)cc2)cc1COC(C)=O	Ecoli rRNA inh -25.1
COc1ccccc1CNC(=O)C[C@H]1C[C@@H]2c3cc(NC(=O)c4cccnc4)ccc3O[C@@H]2[C@H](CO)O1	none
[O-]/C(=C(\C(=S)NCc1ccccc1)[n+]1ccccc1)c1ccc(Cl)s1	none (no result: PGC1a acetyl inh)
COCC(=O)Nc1ccc2c(c1)C(=O)N(C)C[C@@H](OC)[C@@H](C)CN(Cc1cccnc1)[C@H](C)CO2	none
CC(C)N(C(=O)COC(=O)[C@H](C)NC(=O)c1ccco1)c1ccccc1	SIRT5 block 30.7
CCN1/C(=C/c2ccc3cc(C)cc(C)c3[n+]2CC)Sc2cc(C)ccc21	LGR2 inh 82, PAX8 inh HTS 101, EWS-Fli block 76 (no result: PGC1a acetyl inh)
O=c1c2c(nc3n1CCCCC3)-c1ccccc1CC21CCCC1	Ecoli rRNA inh -36 (no result: PAX8 inh HTS)
CCN(CC)C(=O)CN1C(=O)c2cccc3cccc1c23	none
COc1ccc(CN2C[C@H](O)COC[C@@H]3O[C@H](CC(=O)NCCN4CCCC4)CC[C@H]32)cc1	none
Cc1cc(SCC#N)n2nc(C)c(-c3ccccc3)c2n1	none (no result: EWS-Fli block)
C[C@@H]1CN([C@@H](C)CO)C(=O)c2cc(C#CC(C)(C)O)cnc2O[C@@H]1CN(C)C(=O)C1CCCCC1	none (no result: SIRT5 block, PAX8 inh HTS)
C#CCN(C[C@@H]1[C@@H](OC(=O)NC2CCCC2)[C@@H](OC(=O)NC2CCCC2)CN(C(=O)OC(C)C)N1C(=O)OC(C)C)S(=O)(=O)c1ccc(C)cc1	PAX8 inh HTS 79.2
COc1ccccc1CN(C)C[C@H]1OCc2ccccc2-c2c(n(C)c3ccccc23)C(=O)N([C@@H](C)CO)C[C@H]1C	SIRT5 block 15
COc1ccc(/C=C2\Sc3ccc(C(=O)N4CCN(Cc5ccccc5)CC4)cc3N(C)C2=O)cc1OC	PAX8 inh HTS 77 (no result: PGC1a acetyl inh)
C[C@H](CO)N1C[C@H](C)[C@@H](CN(C)C(=O)Nc2ccccc2)Oc2c(NS(=O)(=O)c3cccs3)cccc2C1=O	SIRT5 block 24
Cc1ccc(Cn2ccsc2=NC(=O)COC(=O)c2ccc(O)cc2O)cc1	Ecoli rRNA inh -26 (no result: PGC1a acetyl inh, EWS-Fli block)
CCN(CC)S(=O)(=O)c1ccc(N2CCN(c3cccc(OC)c3)CC2)c([N+](=O)[O-])c1	none (no result: SIRT5 block, Ecoli rRNA inh, EWS-Fli block)
COc1cc(/C=C/C(=O)c2ccc(F)cc2)cc(OC)c1OC	none (no result: LGR2 inh)
O=C(Nc1ccc(C(F)(F)F)cc1)Nc1ccc2c(c1)[C@H]1C[C@@H](CC(=O)N3CCc4ccccc4C3)O[C@@H](CO)[C@H]1O2	PAX8 inh HTS 97.3
COc1ccc(Cl)cc1C(Nc1cccnc1)c1ccc2cccnc2c1O (stereo not drawn)	Ecoli rRNA inh -23.3
COc1ccc(S(=O)(=O)N(C)C[C@H]2Oc3cc(C#CC4CCCC4)ccc3S(=O)(=O)N([C@@H](C)CO)C[C@@H]2C)cc1	SIRT5 block 25, PAX8 inh HTS 90
Cc1cccc(NC(c2ccc(O)cc2)c2ccc3ccc(C)nc3c2O)n1 (stereo not drawn)	none (no result: LGR2 inh, SIRT5 block, Ecoli rRNA inh, PAX8 inh HTS, EWS-Fli block)
CN(C)CCn1c(NCc2ccc3c(c2)OCO3)nc2ccccc21	SIRT5 block 30.5
Cc1cc(C(=O)COC(=O)c2ccc[nH]c2=O)c(C)n1-c1ccccc1F	none (no result: PGC1a acetyl inh)
C[C@@H]1CN([C@H](C)CO)C(=O)c2cc(NC(=O)CCC(F)(F)F)ccc2O[C@H]1CN(C)C(=O)Nc1ccccc1	none
CC(C)NC(=O)Nc1ccc2c(c1)CC(=O)N(C)C[C@@H](C)[C@@H](CN(C)S(C)(=O)=O)O2	none (no result: LGR2 inh, PGC1a acetyl inh, SIRT5 block, PAX8 inh HTS, EWS-Fli block)
C=CCN1Cc2ccccc2C[C@@]2(COC(c3ccc(OCCCO)cc3)=N2)C1=O	none (no result: LGR2 inh, Ecoli rRNA inh, PAX8 inh HTS)
Cc1ccc(NC(=O)Cc2noc3ccccc23)c(C)c1	none (no result: PGC1a acetyl inh, SIRT5 block, Ecoli rRNA inh, EWS-Fli block)
COc1ccccc1-c1c(C(F)(F)F)oc2cc(OC(=O)c3ccccc3[N+](=O)[O-])ccc2c1=O	none (no result: LGR2 inh, SIRT5 block, Ecoli rRNA inh, PAX8 inh HTS, EWS-Fli block)
COc1ccc2c3c(n(C)c2c1)[C@H](CO)N(Cc1ccccc1)CC31CN(S(C)(=O)=O)C1	none (no result: SIRT5 block, PAX8 inh HTS)
COc1ccc(Cl)cc1NC(=O)CN(C)CC(=O)Nc1ccc(Br)cc1	none
CC(C)C(=O)N1CCN(c2ccccc2NC(=O)COc2ccccc2)CC1	Ecoli rRNA inh -27.4
O=C(O)C(c1ccccc1)N1C(=O)/C(=C\c2ccc(-c3ccccc3Cl)o2)SC1=S (stereo not drawn)	SIRT5 block 33 (no result: PGC1a acetyl inh)
CC(C)[C@H](NC(=O)c1ccccc1)C(=O)OCc1nnc(-c2ccccc2)o1	none
C[C@H](CO)N1C[C@H](C)[C@@H](CN(C)CC2CCCCC2)OCCCC[C@H](C)Oc2ccc(NC(=O)Nc3ccc(C(F)(F)F)cc3)cc2C1=O	EWS-Fli block 60
O=C(N/N=C/c1ccc2c(c1)OCO2)c1ccc(Br)o1	none (no result: PGC1a acetyl inh, SIRT5 block, Ecoli rRNA inh, EWS-Fli block)
CN1C(=O)c2cc(NC(=O)C3CC3)ccc2OC[C@@H]2O[C@@H](CC(=O)NCc3ccccc3F)CC[C@@H]21	none (no result: PGC1a acetyl inh)
C[C@H](CO)N1C[C@H](C)[C@H](CN(C)C)Oc2ncc(-c3cccc(F)c3)cc2C1=O	none (no result: PAX8 inh HTS)
Cc1c(NC(=O)c2ccc(-c3ccccc3)cc2)cccc1C(=O)O	LGR2 inh 56 (no result: SIRT5 block)
O=C(CN1CCOCC1)Nc1ccccc1-c1ccccc1	none (no result: LGR2 inh, SIRT5 block, Ecoli rRNA inh, PAX8 inh HTS, EWS-Fli block)
CN1CCN(C(=O)C[C@H]2C[C@@H]3c4cc(NC(=O)c5cccnc5)ccc4O[C@@H]3[C@@H](CO)O2)CC1	none (no result: SIRT5 block)
CCOC(=O)c1ccc(NC(=S)N2CCSC2c2c(F)cc(F)cc2F)cc1 (stereo not drawn)	Ecoli rRNA inh -28 (no result: PGC1a acetyl inh)
O=C(CCN1C(=O)S/C(=C\C=C\c2ccccc2)C1=O)Nc1ccc(O)cc1	Ecoli rRNA inh -25 (no result: PGC1a acetyl inh, EWS-Fli block)
CCOC(=O)C1CCN(c2ncnc3nc[nH]c23)CC1	none (no result: LGR2 inh)
C[C@@H]1CCCCO[C@H](CN(C)C(=O)NC2CCCCC2)[C@H](C)CN([C@H](C)CO)C(=O)c2cc(NC(=O)Nc3ccc(C(F)(F)F)cc3)ccc2O1	PAX8 inh HTS 73
COc1cc(C(=O)N/N=C/c2sccc2C)cc(OC)c1OC	PAX8 inh HTS 80.6, EWS-Fli block 55.0
COc1ccccc1-c1ccc2c(c1)[C@H]1[C@H](CCN1C(=O)C1CCC1)[C@@H](CO)N2	none
O=C(/C=C/c1ccccc1)Nc1cccc(S(=O)(=O)Nc2ccccc2F)c1	SIRT5 block 25

Source: PubChem BioAssay
